Six1-Eya2 blk – Six1/Eya2 interaction inhibition | AlphaScreen GST-Six1/His-Eya2 binding, biochemical; stronger effect = lower value | activity change, % (concentration not given with the values) | Q15475+O00167 | AID 651725 | 360,000 compounds, 0.56% hits; in the data active = activity change below about -65%; inconclusive = mostly about -30% to -63%
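Homogeneous AlphaScreen proximity assay pairing GST-Six1 with His-tagged Eya2 (added as 5X mix: 250 nM and 500 nM) in 50 mM Tris pH 8.0, 300 mM NaCl, 1 mM TCEP. Glutathione donor and nickel acceptor beads; 1 h, 37 °C, dark.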
HP1b binding inh – blocks HP1-beta chromodomain binding to methylated histone tails | Potency, µM (titrated, usually from 114 µM), hits mostly inhibitors | 390,000 compounds, 0.56% hits | P83916 | AlphaScreen HP1-beta / biotin-H3K9me3 peptide binding; also: nearly all actives have a fitted effect of over 70% in size
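AlphaScreen: HP1-beta (50 nM) preformed 30 min with biotin-H3(1-18)K9me3 peptide (50 nM) in PBS pH 7.4, 0.01% Tween-20. Compound added for 30 min at RT, then streptavidin donor/nickel chelate acceptor beads (10 ug/mL) for 30 min.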
CtBP-E1A inh – blocks the CtBP interaction with E1A | 340,000 compounds, 0.49% hits | activity change, % (concentration not given with the values) | AlphaScreen GST-E1A/His-CtBP binding, 1536-well; stronger effect = lower value | AID 651724; in the data active = activity change below about -65%; inconclusive = mostly about -30% to -63%
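Steps: dispense buffer (Tris pH 8.0, NaCl 300 mM, TCEP 1 mM, BSA, Tween 20); add 5X protein mix (GST-E1A, His-CtBP, 125 nM each); pin 23 nL compound; 2 h at 37 °C, dark; add 5X beads (50 ug/mL); 1 h; read.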
BAZ2B inh – BAZ2B (human) inhibition. Q9UIF8. AlphaScreen BAZ2B-H3K14Ac peptide displacement. Potency, µM (doses to about 114 µM), usual class: inhibitors. 360,000 compounds, 4.4% hits. AID 504333; also: nearly all actives have a fitted effect of over 60% in size
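AlphaScreen luminescence quantifies BAZ2B engagement of H3K14Ac peptide; the protein and biotinylated peptide are both at 50 nM final, buffer PBS pH 7.4 with 0.01% Tween-20, all steps at room temperature.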
G9a block – G9a (human) methyltransferase inhibition; G9a H3K9 monomethylation, AlphaScreen, 2 h; Potency, µM (doses to about 102 µM), most hits filed as inhibitors; 350,000 compounds, 8.8% hits; AID 504332; also: nearly all actives have a fitted effect of over 75% in size
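Signal arises when biotinylated H3K9 peptide, once monomethylated, bridges streptavidin donor and antibody-captured acceptor beads. Enzyme at 20 nM was preincubated 15 min with test compounds; peptide 500 nM and SAM 20 uM then reacted for 2 h.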
JMJD2A Tudor inh – blocks the human JMJD2A Tudor domain; O75164; AlphaScreen JMJD2A-Tudor / H3K4me3 peptide binding; Potency, µM (series often up to 114 µM), usual class: inhibitors; 390,000 compounds, 4.4% hits; AID 504339; also: nearly all actives have a fitted effect of over 50% in size
Target sequence (O75164 whole entry, looked up, the tested form may be a part): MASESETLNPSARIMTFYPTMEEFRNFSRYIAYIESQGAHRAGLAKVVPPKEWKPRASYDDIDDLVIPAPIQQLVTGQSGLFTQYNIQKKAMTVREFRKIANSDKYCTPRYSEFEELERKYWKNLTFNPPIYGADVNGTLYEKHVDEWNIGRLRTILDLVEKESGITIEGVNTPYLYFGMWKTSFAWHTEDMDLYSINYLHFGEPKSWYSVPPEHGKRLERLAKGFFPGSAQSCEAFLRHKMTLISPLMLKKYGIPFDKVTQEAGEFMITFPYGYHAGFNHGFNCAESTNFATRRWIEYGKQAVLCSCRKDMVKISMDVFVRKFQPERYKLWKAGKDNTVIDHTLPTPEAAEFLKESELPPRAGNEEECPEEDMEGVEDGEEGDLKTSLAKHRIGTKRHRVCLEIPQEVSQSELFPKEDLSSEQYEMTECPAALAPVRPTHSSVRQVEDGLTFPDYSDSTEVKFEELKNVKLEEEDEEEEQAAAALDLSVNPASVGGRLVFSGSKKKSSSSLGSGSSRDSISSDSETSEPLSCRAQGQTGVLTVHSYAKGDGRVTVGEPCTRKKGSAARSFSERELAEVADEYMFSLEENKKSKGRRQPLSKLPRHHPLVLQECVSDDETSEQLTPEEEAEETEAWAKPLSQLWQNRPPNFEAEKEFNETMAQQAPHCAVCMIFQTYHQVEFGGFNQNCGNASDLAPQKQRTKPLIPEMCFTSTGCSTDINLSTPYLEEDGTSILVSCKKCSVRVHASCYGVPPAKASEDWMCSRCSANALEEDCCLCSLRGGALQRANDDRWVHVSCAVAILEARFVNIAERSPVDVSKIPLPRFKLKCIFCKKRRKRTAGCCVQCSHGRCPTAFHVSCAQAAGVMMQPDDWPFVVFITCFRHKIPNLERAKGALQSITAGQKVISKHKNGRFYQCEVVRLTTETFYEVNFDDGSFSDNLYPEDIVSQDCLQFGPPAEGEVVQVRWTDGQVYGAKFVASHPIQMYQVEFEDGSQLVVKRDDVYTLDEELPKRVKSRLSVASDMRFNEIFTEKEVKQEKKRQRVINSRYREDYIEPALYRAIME
Numbers stand for hits; . = inactive; ? = inconclusive; / = no result given; [ ] = dose if it differs, or a comment. Only some compounds are listed: those with a hit (about 10% of all), similar ones and a draw of the others. Unless noted, calls follow the shape of the dose curve; as a rule, active = well fitted inhibition curve with a large enough effect; inconclusive = small, poorly fitted or top-dose-only effect; inactive = no such curve, though single readings can be large or run the other way.

SMILES	Six1-Eya2 blk	HP1b binding inh	CtBP-E1A inh	BAZ2B inh	G9a block	JMJD2A Tudor inh
OCc1ccccc1SSc1ccccc1CO	.	?	.	/	/	14.1µM
Cc1ccc(OCC(=O)N(C)CC(=O)NCc2ccco2)c(Br)c1	.	?	.	50µM	56µM	35µM
C1=C(c2ccc(-c3ccccc3)cc2)Nc2ncnn2C1c1ccco1 (centres undefined)	.	.	.	.	31.6µM	.
CCN(CC)c1cc(C)c2ccccc2n1	.	.	.	.	1.1µM	?
Cn1c(N2CCN(c3ccccn3)CC2)nc2c1c(=O)n(Cc1ccc(Cl)cc1)c(=O)n2C	.	.	.	?	40µM	?
CCc1ccc(CNC(=O)CCN2C(=O)COc3ccccc32)cc1	/	.	/	.	.	.
O/N=C1/CCc2nonc2/C1=N/O	?	.	.	10µM	0.71µM	?
CC(=O)OC[C@H]1O[C@@H](O/N=C/C[C@@H]2C=C[C@H](OC(C)=O)[C@@H](COC(C)=O)O2)[C@H](OC(C)=O)[C@@H](OC(C)=O)[C@@H]1OC(C)=O	/	/	/	.	79µM	/
Cc1ccc(C(=O)O)cc1S(=O)(=O)N1CCCC1	.	.	.	.	.	.
N#Cc1ccc(C(=O)N2CCC3CC2c2cc(-c4ccc(F)cc4)ccc23)cc1 (centres undefined)	.	.	.	/	/	.
COc1ccccc1CNC(=O)C(=O)Nc1nccs1	.	.	.	.	?	?
N#Cc1cc(-c2ccccc2)nn1-c1ccccc1	.	25µM	.	?	?	8.9µM
Cc1cccc(C)c1NC(=O)CSc1nnc(-c2ccco2)c(-c2ccco2)n1	-66.7	50.1µM	.	2.51µM	.[0.501 µM]	25.1µM
Cc1cccc(C(=O)OCC(=O)NC(=O)c2ccccc2)c1O	.	.	.	79.4µM	.[0.501 µM]	.
CCOC(=O)Cc1ccc(NC(=O)N(Cc2ccc(OC)cc2)C2CCN(C(C)=O)CC2)cc1	/	.	/	.	.	.
O=C(NCCC1CCCCN1S(=O)(=O)c1ccccc1)C(=O)NCCN1CCOCC1 (centres undefined)	.	.	.	.	.[0.501 µM]	.
CC(=O)c1ccc(C2CC34CNS(=O)(=O)C3CC2O4)cc1 (centres undefined)	/	.	/	/	/	79µM
CCc1nc(N(CC)CC)c2oc3ccccc3c2n1	.	.	.	/	.	.
COc1ccc(NC(=O)C2CC(=O)n3ncnc3N2)cc1 (centres undefined)	.	.	.	.	.	.
CC(=O)c1c(C)[nH]c(C(=O)OCc2cccc(C)c2)c1C	.	.	.	50µM	.	.
Oc1ccc(Cl)cc1CNc1ccccn1	.	.	.	.	.	.
CC1=NNC(=O)C1CCC(=O)N/N=C/C(Br)=C/c1ccccc1 (centres undefined)	.	.	.	.	50µM	.
COC(=O)c1cn(C)c2ccc(S(=O)(=O)N3CCOCC3)cc2c1=O	.	.	/	.	.	.
Cc1cc(C)nc(SCC(=O)c2ccc(O)cc2O)n1	.	.	.	.	40µM	.
CCOC(=O)C1CCN(c2c(NCCCN(CC)c3ccccc3)c(=O)c2=O)CC1	.	.	.	.	.[12.7 µM]	.
SMILES	Six1-Eya2 blk	HP1b binding inh	CtBP-E1A inh	BAZ2B inh	G9a block	JMJD2A Tudor inh
O=C1NC(c2ccc(Cl)c([N+](=O)[O-])c2)Nc2ccccc21 (centres undefined)	.	.	.	.	?	.
Cc1ccc(C2=CSC3=NNC4(CCCCC4)NN23)cc1	.	.	/	?	?	45µM
COc1cc2[nH]c(=S)n(NC(=O)c3ccccc3)c(=O)c2cc1OC	.	.	.	?	?	89µM
O=C(Oc1c(Br)cc(C(=S)N2CCOCC2)cc1Br)c1ccc(Cl)cc1	.	?	.	?	/	?
CCCCOc1ccc(C(=O)N/C(=C\c2ccc(Br)cc2)C(=O)NC2CCCCC2)cc1	/	.	/	.	.	.
NC(=S)NNc1cccc2cccnc12	-92	.	-92	25µM	18µM	10µM
Nc1nnc(SCc2ccc([N+](=O)[O-])cc2)s1	.	.	.	.	.	.
CN(C)c1ncc2nc(-c3cccc(C#N)c3)c(=O)n(C[C@H]3CCCO3)c2n1	/	/	/	/	.[0.501 µM]	/
COc1ccc(CCn2c(N)c(C#N)c3nc4ccccc4nc32)cc1OC	-65	.	-69	.	.[12.7 µM]	.
COc1ccc(N2CCN(C(=O)c3cccc(S(=O)(=O)N4CCc5ccccc54)c3)CC2)cc1	?	?	?	/	/	39.8µM
COc1ccc(C2=C(N3CCN(c4cc(Cl)ccc4C)CC3)c3ccccc3C2=O)cc1	/	?	/	2.8µM	3.5µM	6.3µM
CCOC(=O)c1ccccc1NC(=O)COC(=O)C1CCN(S(=O)(=O)c2ccccc2C(=O)OC)CC1	.	.	.	.	.	.
COc1ccc(OC)c(-n2c(-c3cc(-c4ccco4)[nH]n3)n[nH]c2=S)c1	.	.	.	.	.	?
O=S1(=O)N=C(Oc2cccc3ccccc23)c2ccccc21	.	.	.	.	?	?
O=C(Cn1cnc([N+](=O)[O-])n1)N/N=C/c1cccc2ccccc12	.	.	.	.	45µM	.
CCN1CCN(c2ncc3c(n2)CCN(Cc2cc(F)cc(F)c2)C3)CC1	/	.	/	50.1µM	?	79.4µM
CC[C@H](C)NC(=O)c1ccc(Cn2c(=S)[nH]c3c([nH]c4ccc(OC)cc43)c2=O)cc1	.	.	.	71µM	56µM	?
CSCCC(NC(=O)c1cc(S(=O)(=O)N2CCOCC2)ccc1C)c1nc2ccccc2[nH]1 (centres undefined)	.	.	.	/	/	.
CCOC(=O)c1c(CCl)nc2ccccc2c1-c1ccccc1	.	.	.	.	?	.
COc1ccc(OC)c(NC2=NC3(CCCC3)N=C(N)N2)c1	-68	.	?	.	.[12.7 µM]	.
COc1cccc([C@@H]2CC=C(C(=O)O)[C@H](c3ccccc3F)N2S(=O)(=O)c2ccc(C)cc2)c1	.	.	/	79µM	.[2.33 µM]	.
Cc1cccc(Nc2nc(N)nc(CN3CCN(c4ccc(F)cc4)CC3)n2)c1	.	.	?	.	45µM	56µM
Cc1cccc(/N=C/c2c(O)c3ccccc3oc2=O)n1	.	.	.	.	.[12.7 µM]	.
CCOc1ccc(C(=O)OCc2cc(=O)n3nc(C(C)C)sc3n2)cc1	/	.	/	.	.	.
CCOc1ccccc1-c1nnc2n1N=C(c1ccc(OC)c(OC)c1)CS2	/	/	/	/	/	.
COCCNC(=O)c1ccc(C)cc1C	.	.	.	.	.	.
COc1ccccc1-c1ccnc2c(-c3ccc(Br)cc3)c(C)nn12	/	.	/	.	.	.

Bioassay records: PubChem BioAssay, National Center for Advancing Translational Sciences (NCATS)
